Results taken from PubChem BioAssay.
“And” between values parts separate entries of the source, which are not always exact repeats. Equal entries are not always repeated. Some structures have more than one record in an assay (separate samples or runs), and their calls can disagree. The source made the active and inactive calls.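 The calls were made as follows, unless noted: active = thallium flux through the channel raised or lowered by more than 3 SD from vehicle-only wells, actives on both sides; inactive = the rest.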

Legend:
[1] = galactose survival enhancers in mitochondrial complex I cybrids – cell-based, galactose medium, ATP luminescence, primary screen (AID 1645843;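 active = z-score of at least 1.8 in each of two replicates, scored against plate mean and spread of sample wells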;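 also: positive z means more ATP and so rescue of galactose-driven cybrid death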); details: complex I mutant cybrid cells, 72 h, stronger effect = higher value
[2] = tested on: F380Y/beta4; assay: BK channel mutant inhibitors and activators – cell-based, U2OS BacMam, thallium flux, beta subunits, selectivity assay, profiling panel (AID 1259406); details: U2OS BacMam BK variants, at 30 µM;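 also: initial slope of Thallos dye fluorescence rise after thallium is added; log ratio against the mean of 0.3% DMSO vehicle wells on the same plate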
[3] = biological target: Calcium-activated potassium channel subunit alpha-1 (Homo sapiens) + Leucine-rich repeat-containing protein 26 (Homo sapiens) (UniProt Q12791+Q2I0M4); assay: as above; details: U2OS BacMam BK variants, F380Y/Slo1WT/gamma1, at 30 µM
[4] = tested on: R275C; assay: as above; details: U2OS BacMam BK variants, at 30 µM
[5] = tested on: R275C/beta1; assay: as above; details: U2OS BacMam BK variants, at 30 µM
[6] = tested on: R275C/beta2Delta; assay: as above; details: U2OS BacMam BK variants, at 30 µM
[7] = tested on: R275C/beta4; assay: as above; details: U2OS BacMam BK variants, at 30 µM
[8] = tested on: R275C/Slo1WT/beta2; assay: as above; details: U2OS BacMam BK variants, at 30 µM
[9] = growth inhibition, single agent or in combination, cell-based, chromothripsis tumors, cisplatin or BGB combos (AID 1671449; in the data active = inhibition above about 80%;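 also: cells exposed for 96 hours; 0% = vehicle DMSO and 100% = killing by high DMSO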); details: LFS_MB_P medulloblastoma cells
[10] = growth inhibition, single agent and combos, cell-based, chromothripsis tumors, cisplatin or BGB combos (AID 1671450; in the data active = inhibition above about 80%;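 also: cells exposed to compound for four days; 0% = vehicle DMSO and 100% = cell killing by high DMSO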); details: HDN33 neuroblastoma cells, stronger effect = higher value
[11] = growth inhibition, single agents and combos, HTB85, cell-based, BGB or cisplatin IC20 combos, synergistic combos for chromothripsis tumors (AID 1671453; in the data active = inhibition above about 80%;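 also: cells exposed for 96 hours before readout; 0% = vehicle DMSO and 100% = high DMSO killing control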); details: HTB85 osteosarcoma cells, drug combinations, stronger effect = higher value

Sequence of Calcium-activated potassium channel subunit alpha-1 (Homo sapiens) + Leucine-rich repeat-containing protein 26 (Homo sapiens) (Q2I0M4 whole entry, looked up, one chain of several): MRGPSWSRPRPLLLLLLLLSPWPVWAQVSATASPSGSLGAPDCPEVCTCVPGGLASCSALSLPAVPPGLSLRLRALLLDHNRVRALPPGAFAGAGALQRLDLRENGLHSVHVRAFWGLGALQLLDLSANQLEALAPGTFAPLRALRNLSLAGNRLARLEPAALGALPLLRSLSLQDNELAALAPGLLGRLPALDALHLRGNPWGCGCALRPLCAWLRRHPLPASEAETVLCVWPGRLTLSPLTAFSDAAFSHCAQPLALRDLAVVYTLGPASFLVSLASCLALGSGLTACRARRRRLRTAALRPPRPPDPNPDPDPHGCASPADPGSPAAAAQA

**Q.** For `CN[C@H]1CC[C@@H](c2ccc(Cl)c(Cl)c2)c2ccccc21`, which z-score [1] is on record?
**A.** -1.29 (inactive) and -1.52 (inactive) and -0.69 (inactive)

**Q.** And the log fold change Tl+ flux [2]?
**A.** 1.13 (active) and 1.04 (active)

**Q.** What about the log fold change Tl+ flux [3] of the same molecule?
**A.** 0.123 (active) and 0.169 (active)

**Q.** And the log fold change Tl+ flux [4]?
**A.** -0.288 (active) and -0.259 (active)

**Q.** And the log fold change Tl+ flux [5]?
**A.** 0.549 (active) and 0.546 (active)

**Q.** And the log fold change Tl+ flux [6]?
**A.** -0.0453 (inactive) and -0.0183 (inactive)

**Q.** What about the log fold change Tl+ flux [7] of the same molecule?
**A.** 0.997 (active) and 0.996 (active)

**Q.** And the log fold change Tl+ flux [8]?
**A.** 0.019 (inactive) and -0.2 (active)

**Q.** With `CCn1cc(C(=O)O)c(=O)c2cc(F)c(N3CCN(C)CC3)cc21` as the molecule, how does the z-score [1] read?
**A.** 0.7 (inactive) and 0.275 (inactive)

**Q.** What about the inhibition ([9]; at 0.5 µM, stronger effect = higher value) of the same molecule?
**A.** -3.22% (inactive) and -29% (inactive)

**Q.** What about the inhibition ([9]; measured here: combination with BGB IC20, at 0.005 µM) of the same molecule?
**A.** 13.2% and 24%

**Q.** What about the inhibition ([9]; measured here: combination with BGB IC40, at 0.005 µM) of the same molecule?
**A.** -32.6% and 8.85%

**Q.** What about the inhibition ([9]; measured here: combination with BGB IC40, at 0.05 µM) of the same molecule?
**A.** 12.2% and 6.61%

**Q.** What about the inhibition ([9]; measured here: combination with cisplatin, at 0.5 µM, stronger effect = higher value) of the same molecule?
**A.** -21.7% and -50.8%

**Q.** And the inhibition ([9]; measured here: combination with cisplatin, at 5 µM, stronger effect = higher value)?
**A.** -2.03% and -14%

**Q.** And the inhibition ([10]; BGB combo, at 5 µM)?
**A.** -18.6% and 9.99%

**Q.** And the inhibition ([10]; at 0.5 µM)?
**A.** -25.3% (inactive) and 3.48% (inactive)

**Q.** What about the inhibition ([10]; cisplatin combo, at 5 µM) of the same molecule?
**A.** -42% and 24.3%

**Q.** And the inhibition ([10]; measured here: with BGB IC20 combination, at 0.5 µM)?
**A.** -16.6% and 0.157%

**Q.** What about the inhibition ([10]; measured here: with cisplatin IC20 combination, at 0.5 µM) of the same molecule?
**A.** -28.5% and 3.55%

**Q.** What about the inhibition ([10]; single agent, at 5 µM) of the same molecule?
**A.** -19.9% and 6.42%

**Q.** What about the inhibition ([11]; at 0.5 µM) of the same molecule?
**A.** -24.6% (inactive) and 0.8% (inactive)

**Q.** And the inhibition ([11]; measured here: with BGB IC20, at 0.5 µM)?
**A.** -39.2% and 13.3%

**Q.** What about the inhibition ([11]; measured here: with BGB IC20, at 5 µM) of the same molecule?
**A.** -22.1% and 10.1%

**Q.** And the inhibition ([11]; measured here: with cisplatin IC20, at 0.5 µM)?
**A.** -19.7% and -20.6%

**Q.** What about the inhibition ([11]; measured here: with cisplatin IC20, at 5 µM) of the same molecule?
**A.** -28.4% and -20.4%

**Q.** And the inhibition ([11]; single agent, at 5 µM)?
**A.** -27.1% and 2.1%

**Q.** And the log fold change Tl+ flux [2]?
**A.** 0.0266 (inactive)

**Q.** What about the log fold change Tl+ flux [3] of the same molecule?
**A.** -0.0628 (inactive)

**Q.** What about the log fold change Tl+ flux [4] of the same molecule?
**A.** -0.0565 (inactive)

**Q.** What about the log fold change Tl+ flux [5] of the same molecule?
**A.** 0.0145 (inactive)

**Q.** And the log fold change Tl+ flux [6]?
**A.** -0.0279 (inactive)

**Q.** And the log fold change Tl+ flux [7]?
**A.** 0.00214 (inactive)

**Q.** What about the log fold change Tl+ flux [8] of the same molecule?
**A.** 0.067 (inactive)
